Screens: PubChem BioAssay, National Center for Advancing Translational Sciences (NCATS)
Shown are actives, neighbours in structure and some others; about 18% of the full set was active somewhere.
TDP1 cell noCPT – qHTS for Inhibitors of human tyrosyl-DNA phosphodiesterase 1 (TDP1): qHTS in cells in absence of CPT. Potency, µM (titrated, usually from 46.2 µM), for the others: top-dose activity change, negative = growth inhibition, most hits filed as inhibitors. AID 686978, 2013. DT40 Tdp1-/- hTDP1 cells, no CPT, ATP luminescence, 48 h. 15% of 420,000 active; further: potency means the concentration at half of the fitted maximal effect; on the % scale 0 is the no-effect control and ±100 the full control effect; nearly all actives have a fitted effect of over 55% in size
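Stably hTDP1-transfected Tdp1-null chicken DT40 cells were treated with library compounds minus camptothecin and grown for at least 48 hr at 37 °C, after which cellular ATP was quantified by luminescence.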
HepG2 tox – counter-screen for TGF-b inhibitors: cytotoxicity in HepG2 cells. HepG2 CAGA-GFP viability, ATP luminescence, 18 h. Potency, µM (doses to about 46.1 µM), without a hit: at the highest dose activity change, negative = cytotoxicity, hits mostly cytotoxic. 0.76% of 410,000 active. AID 588856; further: potency means the concentration at half of the fitted maximal effect
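CellTiter-Glo luminescence gave cytotoxicity after 18 hours at 37 degrees C. The cells were HepG2 CAGA-GFP in 1% FBS DMEM, stimulated with 500 pg/mL TGF-beta after compound addition. %Activity was normalised to no-cell wells (complete cell-killing) and DMSO (no toxicity), and curves were fitted and classified.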
IL1B secr inh – inhibitors of inflammasome signaling (IL-1 beta secretion) | THP-1 LPS/ATP IL-1B secretion, AlphaLISA, 16 h; active compounds read low | activity change, % at 57.5 µM | 4.7% of 360,000 active | AID 743279; in the data active means activity change below about -50%; inconclusive means mostly about -30% to -49%; further: on the % scale 0 is the no-effect control and ±100 the full control effect
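THP-1 cells pretreated 1 hr with compounds (up to 57.5 uM final), then stimulated with LPS (250 ng/mL final) plus ATP (1.25 mM final); secreted IL-1B measured by AlphaLISA after 16 hr, decreased signal indicating inhibition.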
TDP1 block – blocks human tyrosyl-DNA phosphodiesterase 1; Potency, µM (doses to about 130 µM), for the others: at the highest dose activity change, negative = inhibition, actives largely listed as inhibitors; AID 485290; Q9NUW8; 0.28% of 350,000 active; recombinant TDP1, AlphaScreen DNA substrate cleavage; further: potency means the concentration at half of the fitted maximal effect; on the % scale 0 is the no-effect control and ±100 the full control effect; nearly all actives have a fitted effect of over 40% in size
Target sequence (Q9NUW8 whole entry, looked up): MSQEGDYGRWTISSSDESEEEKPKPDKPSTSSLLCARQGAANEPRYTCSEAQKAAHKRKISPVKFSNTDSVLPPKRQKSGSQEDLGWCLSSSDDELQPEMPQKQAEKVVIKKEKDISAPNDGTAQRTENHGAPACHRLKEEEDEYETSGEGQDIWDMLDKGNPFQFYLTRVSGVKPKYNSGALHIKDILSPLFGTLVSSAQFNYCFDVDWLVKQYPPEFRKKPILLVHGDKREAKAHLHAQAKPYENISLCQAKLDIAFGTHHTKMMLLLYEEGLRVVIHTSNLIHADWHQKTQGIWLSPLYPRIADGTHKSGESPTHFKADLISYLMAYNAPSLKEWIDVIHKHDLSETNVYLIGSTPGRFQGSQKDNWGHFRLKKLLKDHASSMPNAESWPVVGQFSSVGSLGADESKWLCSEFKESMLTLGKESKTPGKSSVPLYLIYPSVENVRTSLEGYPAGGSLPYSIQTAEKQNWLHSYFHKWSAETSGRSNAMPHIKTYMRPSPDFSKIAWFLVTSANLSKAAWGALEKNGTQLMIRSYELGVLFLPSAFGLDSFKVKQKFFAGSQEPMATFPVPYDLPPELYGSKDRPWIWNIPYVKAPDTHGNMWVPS
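E. coli-derived human Tdp1, 1 nM final. Cpd preinc 15 min RT; substrate 15 nM final, 5 min RT; AS bead mix 10 ug/ml final, 10 min RT. Signal loss = tyrosine-FITC cleavage. No-enzyme wells = max signal.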
TGFb inhibitor – blocks TGF-b signaling | Potency, µM (top dose mostly 46.1 µM), for inactives: at the highest dose activity, negative = inhibition, hits mostly inhibitors | HepG2 CAGA-GFP TGF-b/SMAD3 reporter, GFP fluorescence, 18 h; TGF-beta stimulated, 500 pg/mL final | 1.2% of 410,000 active; further: potency means the concentration at half of the fitted maximal effect; on the % scale 0 is the no-effect control and ±100 the full control effect; nearly all actives have a fitted effect of over 65% in size
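Inhibition of TGF-beta-driven CAGA-GFP reporter expression in HEPG2 cells is measured by cellular GFP fluorescence after 18 h stimulation with 500 pg/mL recombinant TGF-beta in 1% FBS medium at 37 degrees C.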
TDP1 cell CPT – DT40-hTDP1 cell growth loss with CPT; chicken DT40 Tdp1-/-;hTDP1 cells + 20 nM CPT, ATP luminescence, 48 h; Potency, µM (top dose mostly 46.2 µM), inactives show at the top dose activity change, negative = growth inhibition, hits mostly inhibitors; 12% of 420,000 active; AID 686979; further: potency means the concentration at half of the fitted maximal effect; on the % scale 0 is the no-effect control and ±100 the full control effect; nearly all actives have a fitted effect of over 55% in size
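Chicken DT40 Tdp1-/- cells complemented with human TDP1, 400 cells/well, exposed to compounds plus 20 nM camptothecin for at least 48 h at 37 C; viability read as ATP content by CellTiter-Glo luminescence.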
Starred values were filed as active, the others as inactive; ? = inconclusive; / = no result given; [ ] = remark or other dose. Unless noted, the call rests on the fitted dose curve; in most records, active means well fitted curve in the direction sought with a large enough effect; inconclusive means small, poorly fitted or top-dose-only effect, or another doubt; inactive means no such curve, though single readings can be large; an effect the other way counts as inactive or inconclusive.

SMILES	TDP1 cell noCPT	HepG2 tox	IL1B secr inh	TDP1 block	TGFb inhibitor	TDP1 cell CPT
CC(C)c1ccc(NC(=O)C2Cc3c(-c4ccco4)ccnc3O2)cc1 (configuration not stated)	?	-13%	?	/	-2%	?
Cc1ccccc1S(=O)(=O)NC(=O)C1(C)CCN1C(=O)Cc1cccs1 (configuration not stated)	-6%	-16%	5	/	4%	0%
CC(C)(C)n1ncc2c(=O)n(Cc3ccccc3C#N)cnc21	/	6%	/	/	-5%	/
O=C(Nc1ccc(Nc2ccccc2)cc1)c1ccc(Cl)cc1	13µM*	-24%	-62*	/	-9%	18µM*
COc1ccc(NCc2cc3cc4c(cc3n(CC(=O)Nc3ccc(F)cc3F)c2=O)OCO4)cc1	15µM*	-20%	/	11%	-15%	6.5µM*
CCOC(=O)c1oc2ccccc2c1NC(=O)c1ccco1	?	-7%	-25	2%	-1%	?
CCc1ccc(NC(=O)Cn2cnc3sc(C)c(S(=O)(=O)N4CCN(c5ccccc5OC)CC4)c3c2=O)cc1	16µM*	-2%	/	6%	?	?
CC(C)(C)[C@H]1COC(=O)CC/C=C\C[C@@H](CC(=O)N(CCO)Cc2ccccc2)C(=O)N1	5%	-4%	-9	-1%	-1%	-11%
O=C(NC1CCCCC1)C(c1cccs1)N(Cc1cccs1)C(=O)c1ccco1 (configuration not stated)	9.2µM*	0%	-12	2%	-2%	15µM*
CN(C)CCP(=O)(c1ccccc1)c1ccccc1	?	-5%	20	5%	4%	7%
C=CS(=O)(=O)c1sc(Cl)c(N2CCOCC2)c1[N+](=O)[O-]	2.9µM*	-28%	-112*	3%	-16%	1.6µM*
Cc1ccc(C2c3[nH]c4ccccc4c3CCN2C(=O)CSc2ccccc2)cc1 (configuration not stated)	?	-25%	/	5%	-32%	?
COc1ccc2c(CN(C)Cc3ccccc3)cc(=O)oc2c1	?	-3%	-3	/	4%	?
CC1=CCC2C(=O)N(c3cccc(C(=O)N(C)C4CCCCC4)c3)C(=O)C2C1 (configuration not stated)	-25%	8%	-21	-1%	0%	-29%
COc1cc(NC(=O)c2nccnc2N)cc(C(=O)Nc2cccc(C(F)(F)F)c2)c1	?	-3%	58	0%	19%	?
O=C1C(CN2CCCC2)CCCC1CN1CCCC1 (configuration not stated)	0.52µM*	-17%	-8	/	0%	0.52µM*
COc1cc(C(=O)N(Cc2ccccc2)c2cccc(C)c2)ccc1OCC(=O)N1CCOCC1	16µM*	-18%	-17	/	-10%	?
O=C(COc1ccccc1)NCC(=O)N/N=C/c1cc(Br)ccc1OCc1ccccc1	16µM*	7%	-53*	0%	-4%	23µM*
COc1ccc(N(CC(=O)N2CCN(c3ccccc3F)CC2)S(=O)(=O)c2c(C)noc2C)cc1	?	6%	-9	2%	8%	?
CCCCCC(=O)NNC1CC(=O)N(c2ccccc2)C1=O (configuration not stated)	-6%	-9%	14	5%	-10%	0%
Cc1ccc(CNC(=O)c2ccc(-c3nc(CS(=O)(=O)c4ccc(C)cc4)c(C)o3)cc2)cc1	7.3µM*	8%	/	-3%	0%	13µM*
CCOC(=O)c1sc2nc(C)nc(N3CCN(c4ncccn4)CC3)c2c1C	15µM*	20%	-3	-5%	5%	?
C/C(=N\NC(=S)NC(C)C)c1ccccc1OC(F)F	3.3µM*	12%	18	3%	-9%	2.9µM*
Cc1ccc(-c2cn(-c3cccc(Cl)c3)c(S(=O)(=O)CC(=O)Nc3ccccc3F)n2)cc1	?	-13%	/	9%	?	?
COc1ccc2c(c1)c(C(O)CN1CCC(Cc3ccccc3)CC1)c(C)n2C (configuration not stated)	?	-25%	-90*	10%	?	?
SMILES	TDP1 cell noCPT	HepG2 tox	IL1B secr inh	TDP1 block	TGFb inhibitor	TDP1 cell CPT
CC1(C)Cc2c(cnn2-c2ccccc2)C(=O)/C1=N\NC(=O)c1ccncc1	?	-14%	15	/	1%	18µM*
CN(C)CCCN(C(=O)c1ccco1)c1nc2cc3c(cc2s1)OCO3	5.2µM*	-30%	?	4%	-19%	3.7µM*
COc1ccc(COc2cccnc2N)cc1	-30%	-20%	-1	8%	-9%	-29%
O=C(C1CCC(CNS(=O)(=O)c2cccs2)CC1)N1CCN(c2ccc(Cl)cc2)CC1 (configuration not stated)	4.1µM*	-45%	-15	3%	?	6.5µM*
COc1ccc(N(C(=O)Cn2nnc3ccccc32)C(C(=O)NCc2ccco2)c2ccncc2)cc1 (configuration not stated)	1%	4%	4	4%	5%	-6%
CC1CN(c2nc3ccccc3nc2SCC(=O)Nc2ccc(F)cc2)CC(C)O1 (configuration not stated)	?	-27%	-26	/	?	15µM*
C[C@H]1COC(=O)O1	/	/	/	8%	/	/
CCN1C(=O)CSC1=NC12CC3CC(CC(C3)C1)C2	?	-39%	-66*	6%	?	?
CC(C)CNS(=O)(=O)c1ccc(CCC(=O)NCCC2=CCCCC2)cc1	23µM*	-48%	-10	2%	-27%	?
CCOC(=O)N1CCN(C(=O)C[C@@H]2C[C@@]3(C(=O)OC)CC(C)(C)CC=C3N(Cc3ccc4c(c3)OCO4)C2=O)CC1	18µM*	/	-2	/	/	12µM*
O=C(NC[C@@H]1CCCN2CCCC[C@H]12)c1cnn(-c2nccc(-c3cc4ccccc4o3)n2)c1C1CC1	-8%	/	/	/	/	-3%[9.04 µM]
CC#CC[N+](C)(C)CCCCCCCCCCCC	0.46µM*	-46%	0	5%	?	0.58µM*
NS(=O)(=O)c1ccc(NC(=S)N2CCN(Cc3ccc4c(c3)OCO4)CC2)cc1	?	7%	13	-3%	-4%	?
